Screens as filed in PubChem BioAssay.
FEN1 inh-1 – human FEN1 inhibition; P39748; AID 588795; Recombinant FEN1 flap cleavage, fluorescence, 15 min; hit rate 0.35% among 390,000; Potency, µM (series often up to 114 µM), for inactives: at the top dose activity change, negative = inhibition, usual class: inhibitors; note: potency is the fitted concentration of half-maximal effect; % is set by controls: 0 for no effect and ±100 for the full control effect; nearly all actives have a fitted effect of over 65% in size
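Compounds are tested as a concentration series against 10 nM FEN1; after a 15 min room-temperature preincubation, 50 nM substrate starts cleavage, with plate reads at 0 and 15 min. Normalized responses are fitted by a Hill equation.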
WRN helicase inh-1 – WRN helicase (human) inhibition; Q14191; WRN helicase unwinding, fluorescent forked duplex, kinetic; Potency, µM (series often up to 114 µM), for the others: at the top dose activity change, negative = inhibition, most hits filed as inhibitors; hit rate 0.46% among 360,000; note: potency is the fitted concentration of half-maximal effect; % is set by controls: 0 for no effect and ±100 for the full control effect; nearly all actives have a fitted effect of over 55% in size
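WRN at 20 nM final preincubated with compound 15 min at room temperature; reaction started with 100 nM fluorophore/quencher forked duplex oligonucleotide and 2 mM ATP final. Unwinding followed kinetically by red fluorescence (ex 525, em 598 nm).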
PI5P4Ka inh – blocks human PI5P4K alpha kinase activity; max response, %; PI5P4Kalpha enzyme, ADP-Glo luminescence, 60 min; hits give low values; AID 652105; hit rate 1.2% among 330,000; active = max response of -50% or lower; inconclusive = between -30% and -50%; inactive = -30% or higher; note: value at the top dose of about 77 µM; % is set by controls: 0 for no effect and ±100 for the full control effect
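Reactions run in 0.038 M HEPES pH 7.4, 0.28 mM EGTA, 0.1% CHAPS and 5% DMSO, with PI5P4Kalpha, substrate, compound and 5 microM ATP final, one hour at room temperature. Readout is ADP-Glo luminescence.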
APE1 inh-1 – APE1 (human) endonuclease inhibition. P27695. recombinant APE1, TAMRA/BHQ-2 abasic DNA cleavage fluorescence. Potency, µM (doses to about 65.8 µM), for inactives: top-dose activity change, negative = inhibition, actives largely listed as inhibitors. hit rate 0.35% among 350,000. AID 2517;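 note: potency is the fitted concentration of half-maximal effect; plate controls were vehicle for no effect and reference inhibitor for full effect; nearly all actives have a fitted effect of over 55% in size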
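Kinetic fluorescence read (525 ex/598 em nm, three reads 60 s apart) of AP-site incision; signal = third minus first read. Enzyme 0.75 nM, dual-labelled THF duplex 50 nM, compound preincubation 15 min RT.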
BLM helicase inh-1 – Bloom syndrome helicase (human) inhibition. P54132. recombinant BLM DNA unwinding, fluorescence dequenching. Potency, µM (top dose mostly 56.1 µM), inactives show at the top dose activity change, negative = inhibition, most hits filed as inhibitors. hit rate 0.2% among 350,000;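 note: potency is the fitted concentration of half-maximal effect; plate controls were vehicle for no effect and no enzyme for full effect; nearly all actives have a fitted effect of over 35% in size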
RECQ1 inh-1 – RECQ1 (human) helicase inhibition; hit rate 0.54% among 240,000; P46063; Potency, µM (doses to about 57.3 µM), for inactives: at the top dose activity, negative = inhibition, hits mostly inhibitors; RECQ1 DNA unwinding, red fluorescence kinetic read;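 note: potency is the fitted concentration of half-maximal effect; plate controls were vehicle for no effect and no enzyme for full effect; nearly all actives have a fitted effect of over 30% in size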
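RECQ1T1 50 nM; forked duplex (20 bp + 30-nt ss tails) 200 nM, ATP 2 mM final; pH 8.0, 2 mM MgCl2, 2.5 ug/ml poly(dI-dC); 15 min compound preincubation; discontinuous kinetic read over 2 h at RT.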
DNA dye displace – displaces fluorescent dye from DNA, flagging APE1 artifacts. Potency, µM (top dose mostly 28.5 µM), for the others: top-dose activity change, negative = inhibition, most hits filed as inhibitors. shares compounds with APE1 inh-1. DNA fluorescent dye displacement counterscreen, fluorescence. hit rate 7% among 480;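 note: loss of thiazole orange fluorescence as the dye is displaced from duplex DNA; potency is the fitted concentration of half-maximal effect; 0% = ThO with dsDNA and no compound and -100% = ThO without dsDNA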
Endo IV inh – counter-screen for APE1 inhibitors: inhibitors of E. coli endonuclease IV | E. coli Endo IV, fluorogenic AP-site DNA cleavage | AID 2565 | Potency, µM (highest dose often 27.1 µM), without a hit: at the highest dose activity change, negative = inhibition, hits mostly inhibitors | shares compounds with APE1 inh-1 | hit rate 4% among 560;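 note: potency is the fitted concentration of half-maximal effect; plate controls were uninhibited enzyme wells for no effect and no enzyme buffer wells for full effect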
APE1 inh-2 – confirmation of inhibitors of human APE1 endonuclease; shares compounds with APE1 inh-1; purified APE1, fluorogenic abasic-site DNA cleavage; Potency, µM (titrated, usually from 57.1 µM), inactives show at the highest dose activity change, negative = inhibition, usual class: inhibitors; hit rate 44% among 750; AID 2572; note: potency is the fitted concentration of half-maximal effect; % is set by controls: 0 for no effect and ±100 for the full control effect; nearly all actives have a fitted effect of over 30% in size
APE1 FP inh – APE1 (human) DNA binding inhibition, fluorescence polarization; shares compounds with APE1 inh-1; APE1 binding to TAMRA-labelled double-stranded DNA, fluorescence polarization displacement; Potency, µM (top dose mostly 28.5 µM), for inactives: at the highest dose activity, negative = inhibition, hits mostly inhibitors; hit rate 7% among 480; note: potency is the fitted concentration of half-maximal effect; % is set by controls: 0 for no effect and ±100 for the full control effect
RECQ1 inh conf – confirmation of human RECQ1 helicase inhibitors; hit rate 28% among 610; RECQ1 helicase DNA unwinding, fluorescence; shares compounds with RECQ1 inh-1; Potency, µM (doses to about 229 µM), for inactives: at the highest dose activity change, negative = inhibition, usual class: inhibitors; note: potency is the fitted concentration of half-maximal effect; % is set by controls: 0 for no effect and ±100 for the full control effect; nearly all actives have a fitted effect of over 45% in size
RECQ1 ADP FP – ADP displacement flagged in RECQ1 inhibitor counter-screen | shares compounds with RECQ1 inh-1 | ADP fluorescence polarization displacement counterscreen | Potency, µM (series often up to 228 µM), without a hit: at the highest dose activity change, negative = inhibition, usual class: inhibitors | hit rate 27% among 530 | AID 2711; note: potency is the fitted concentration of half-maximal effect; % is set by controls: 0 for no effect and ±100 for the full control effect; nearly all actives have a fitted effect of over 45% in size
RECQ1 inh-2 – confirmation of human RECQ1 helicase inhibitors; hit rate 15% among 1,100; Potency, µM (top dose mostly 119 µM), for the others: at the top dose activity, negative = inhibition, most hits filed as inhibitors; AID 504841; shares compounds with RECQ1 inh-1; recombinant RECQ1 DNA unwinding, red fluorescence; note: potency is the fitted concentration of half-maximal effect; % is set by controls: 0 for no effect and ±100 for the full control effect; nearly all actives have a fitted effect of over 50% in size
FEN1 inh-2 – FEN1 inhibition, cherry-pick retest. shares compounds with FEN1 inh-1. FEN1 flap cleavage, TAMRA/BHQ2 fluorogenic DNA substrate. Potency, µM, usual class: inhibitors. hit rate 79% among 880; note: potency is the fitted concentration of half-maximal effect; nearly all actives have a fitted effect of over 60% in size
WRN helicase inh-2 – WRN helicase inhibition, cherry-pick retest; shares compounds with WRN helicase inh-1; WRN helicase DNA unwinding, fluorescence kinetic; Potency, µM (highest dose often 57.1 µM), for inactives: top-dose activity, negative = inhibition, hits mostly inhibitors; hit rate 63% among 610; note: potency is the fitted concentration of half-maximal effect; nearly all actives have a fitted effect of over 65% in size
TO DNA binding – binds DNA, flagged in WRN inhibitor counterscreen | shares compounds with WRN helicase inh-1 | thiazole orange DNA binding displacement, fluorescence | Potency, µM (series often up to 57.1 µM), without a hit: at the highest dose activity change, negative = inhibition, hits mostly inhibitors | hit rate 10% among 610 | AID 720499;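 note: drop in dye fluorescence marks compound binding to DNA; potency is the fitted concentration of half-maximal effect; % is set by controls: 0 for no effect and ±100 for the full control effect; nearly all actives have a fitted effect of over 60% in size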
BLM helicase inh-2 – BLM helicase inhibition, WRN selectivity check | Potency, µM (titrated, usually from 57.1 µM), for inactives: at the highest dose activity change, negative = inhibition, actives largely listed as inhibitors | shares compounds with WRN helicase inh-1 | hit rate 60% among 610 | Recombinant BLM helicase DNA unwinding, red fluorescence; note: potency is the fitted concentration of half-maximal effect; nearly all actives have a fitted effect of over 60% in size
* marks the source's active call; other numbers are inactive results; i = inactive; ? = inconclusive; . = not tested or not shown; [ ] = another dose, or the depositor's remark. Only some compounds are listed: those with a hit (about 1.5% of all), similar ones and a draw of the others. Unless noted, calls come from the whole dose curve; as a rule, active = well fitted curve in the direction sought with a large enough effect; inconclusive = small, poorly fitted or top-dose-only effect, or another doubt; inactive = no such curve, though single readings can be large; an effect the other way counts as inactive or inconclusive.

SMILES | FEN1 inh-1 | WRN helicase inh-1 | PI5P4Ka inh | APE1 inh-1 | BLM helicase inh-1 | RECQ1 inh-1 | DNA dye displace | Endo IV inh | APE1 inh-2 | APE1 FP inh | RECQ1 inh-2 | WRN helicase inh-2 | TO DNA binding | BLM helicase inh-2 | others
O=C(Cn1nc(C(=O)O)c2ccccc2c1=O)Nc1nc(-c2ccccc2)cs1 | -5.7% | -1.9% | 5.8 | -4.5% | -8.6% | i | . | . | . | . | . | . | . | . | RECQ1 inh conf=2.4%;RECQ1 ADP FP=6.6%
Cc1ccc2nc(Cl)c3cc(C(=O)N4CCCCC4)sc3c2c1 | -20.9% | . | . | . | -3.8% | . | . | . | . | . | . | . | . | .
CCNc1ccc2noc3c2c1C(=O)c1ccccc1-3 | 50.1µM* | 4.23µM* | . | 3.16µM* | 25.1µM* | 3.55µM* | i | 12.6µM* | 14.1µM* | 0.794µM* | . | 3.04µM* | i | 7.64µM* | FEN1 inh-2=84.9*
COCCN=c1scc(-c2ccco2)n1/N=C/c1ccc(O)c(O)c1O | 35.5µM* | 28.2µM* | -85.3* | 8.91µM* | 10µM* | 8.91µM* | 11.2µM* | 21.7% | 4.47µM* | 14.1µM* | . | . | . | . | FEN1 inh-2=?
CC1(C)CC2CC(C)(CN2S(=O)(=O)c2ccc(C(=O)Nc3cc(S(=O)(=O)N4CCOCC4)ccc3Cl)cc2)C1 (configuration not stated) | -0.9% | -0.3% | -2.7 | ? | -7.1% | -8.6% | . | . | . | . | . | . | . | . | RECQ1 inh conf=-0.4%;RECQ1 ADP FP=7.9%
CCn1c(CSc2nc3ccccc3s2)nnc1SCC(=O)c1ccc(O)c(O)c1 | -10.1% | ? | . | 17.8µM* | -11.1% | 7.94µM* | ? | 151.0% | ? | 7.8% | ? | 1.36µM* | 27.1µM* | ? | RECQ1 inh conf=14.0%[114 µM];RECQ1 ADP FP=?
